Experimental findings from PubChem BioAssay AID687014 (The Scripps Research Institute Molecular Screening Center, 2013) are described below.

Among all 370,000 compounds or so, about 6,800 (1.8%) were called active. The list comes from a sample in which actives are over-represented; it also holds similar structures and randomly drawn compounds. Values without a mark were called inactive.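 Rule for the calls: active = activation above a cutoff set at the mean of all screened compounds plus 3 SD (cut at about 10% in these data); inactive = the rest.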

This assay relates to Nuclear hormone receptor DAF-12 (Heterodera glycines), GAL4 fusion. Description: H. glycines DAF-12 receptor agonists, primary screen, cell-based, luminescence, HEK293, GAL4 fusion, UAS-luciferase (AID 687014).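 Note: 0% = DMSO wells and 100% = sodium butyrate wells.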 The settings on record: HEK293 GAL4-hgDAF12 UAS-luciferase reporter, agonist luminescence; at 6.8 µM; hits give high values; normalized to butyrate control.
For `COC(=O)C12C=C3CC(c4ccccc4)=C3C(=O)N1Cc1[nH]c3ccccc3c1C2` (configuration not stated), the activation was -0.17%.

On to `C#CCN([C@@H](C)C(=O)OCC)S(=O)(=O)c1ccc(Br)cc1F`, for which the activation is 3.49%.

As to `COc1ccc(-c2onc(C)c2-c2ccc3c(c2)OCCO3)c(O)c1`, the activation was -2.49%.

For `CC(=O)Nc1ccc(NC(=O)CSc2nnnn2C2CCCCC2)cc1`, the activation is 0.66%.

Turning to `COc1cccc(-c2cc3nc(NCCOc4ccccc4Cl)n(C)c(=O)c3s2)c1`, the activation was 0.22%.

Consider `O=C(c1cc(-c2cccs2)on1)N1CCCCC1`, for which the activation was 10.8% (active).

On to `Oc1oc(-c2ccccc2Br)nc1/C=N/c1ccccn1`, for which the activation was 10.8% (active).

`COc1ccc(C(=O)NNC(=O)c2cnccn2)cc1[N+](=O)[O-]`: the activation is 2.33%.

For `CN(CC(=O)Nc1ccc(Cl)cc1)C(=O)c1ccc(COc2ccccc2)cc1`, the activation was 0.13%.

With `c1csc(-c2nc(-c3ccncc3)no2)c1`, the activation is 10.9% (active).

In the case of `CC1CCN(C(=O)c2ccc3c(=O)n4c(nc3c2)CCCCC4)CC1`, the activation is 1.69%.

As for `Cc1ccc(/C=N/NC(=O)c2sccc2OCc2ccc(F)cc2)cc1`, the activation is 3.63%.

As to `Cc1ccc(NNC(=O)c2cccs2)cc1Cl`, the activation was 1.51%.

Take `Cc1ccc(S(=O)(=O)NCc2cn3ccsc3n2)c(C)c1`: the activation was -0.36%.

`COc1ccc(-n2c(SCC(=O)Nc3ccc4cn[nH]c4c3)nnc2-c2cccnc2)cc1`: the activation is -0.21%.

For `CC1CN/C(=C\C(=O)c2ccc(Br)cc2)C(=O)N1` (configuration not stated), the activation was 10.5% (active).

For `COc1ccc(C=C2CCC3C(CCCC34OCCO4)C2=O)cc1` (configuration not stated), the activation is 2.78%.

In the case of `COCCCNC(=O)C[C@H]1C[C@@]2(C(=O)OC)C(=C[C@H](C(C)(C)C)O[C@@H]2C)N(Cc2ccc(Cl)cc2Cl)C1=O`, the activation is -0.78%.

As for `N#Cc1ccsc1NC(=O)CN1CCCCC1`, the activation was -0.08%.

As for `CC(C)c1ccc(Nc2nnc(SCC(=O)c3nnc(-c4ccccc4)o3)s2)cc1`, the activation is 17.7% (active).

In the case of `CC1(C)OC(=O)C2=C(CC(CCc3ccccc3)OC2c2ccc(Cl)cc2)O1` (configuration not stated), the activation is 3.41%.

Turning to `Nc1ncnc2c1ncn2[C@@H]1O[C@H](C(=O)N2CCSC2)[C@@H](O)[C@H]1O`, the activation was -0.23%.

With `O=C(Oc1cccc(NC2=NS(=O)(=O)c3ccccc32)c1)c1ccncc1`, the activation is -1.92%.

With `CC12CCC(C(=O)N3CCN(c4ncccn4)CC3)(c3nc4ccccc4nc31)C2(C)C` (configuration not stated), the activation is -2.77%.

As to `CCc1ccc2oc(-c3ccc(N)cc3)nc2c1`, the activation is 15.5% (active).

Consider `COCCNC(=O)Cn1cc2c(n1)CCCCC2`, for which the activation is 0.5%.

With `CCNC(=O)C1(C)CCN(C(=O)c2ccccc2)C1` (configuration not stated), the activation is 2.75%.

`CCOC(=O)C1=C(C(=O)OCC)C2N(Cc3ccc(C#N)cc3)c3ccccc3[C@@]23C[C@@H](C(=O)OC)N(S(=O)(=O)c2ccc(F)cc2)C3=N1` (some centres not stated): the activation was 2.34%.

Turning to `CCOC(=O)c1csc(NC(=O)C2CCCN(S(=O)(=O)c3ccc(Cl)s3)C2)n1` (configuration not stated), the activation is -0.73%.

In the case of `Cc1ccsc1C(=O)N/N=C/c1ccc([N+](=O)[O-])cc1`, the activation was 13.9% (active).

With `Cc1ccc(NC(=O)C(=O)NCC2CCN(C(=O)c3cccc([N+](=O)[O-])c3)CC2)cc1`, the activation is 1.22%.

Turning to `COc1ccc(N2CCN(CCNS(=O)(=O)c3ccc(C(C)(C)C)cc3)CC2)cc1`, the activation is 0.34%.

For the compound `C/C(=N\NC(=S)Nc1ccc(C)cc1)c1cc2ccccc2o1`, the activation was 0.54%.

Take `O=C1CC[C@@]23CCCN2C(=O)CCC[C@H]3[C@H]1Cc1ccccc1`: the activation is -4.37%.

With `CCOC(=O)N1CCN(C(=O)C[C@H]2C[C@@]3(C(=O)OC)C(=C[C@H](C(C)(C)C)O[C@@H]3C)N(Cc3ccc(Cl)cc3Cl)C2=O)CC1`, the activation was 0%.

Turning to `C=CC1=CCN(S(=O)(=O)C(C)(C)C)[C@@H]1CCO`, the activation is 1.1%.

Consider `O=C(CNS(=O)(=O)c1ccccc1F)N1CCN(c2ccccn2)CC1`, for which the activation was 0.61%.

Consider `CC(C)C(=O)Nc1oc(-c2ccccc2)cc1C#N`, for which the activation is -0.28%.

`Cc1ccc(-n2c(COc3ccccc3)nnc2SCC(=O)Nc2ccc3c(c2)OCCO3)cc1`: the activation was -0.21%.

As to `Cc1ccc(CSc2nnc(SCC(=O)NN=Cc3cc(Br)ccc3F)s2)cc1`, the activation is 6.25%.

In the case of `COC(=O)C1=C(C)N(Cc2ccc(F)cc2)C(=S)NC1c1cccc(Cl)c1` (configuration not stated), the activation was -2.2%.

As to `Cc1ccc(NC(=O)c2cc3ccccc3o2)cc1`, the activation is 15.2% (active).

As to `COc1ccc(NC(=O)CN(Cc2ccccc2)S(C)(=O)=O)cc1OC`, the activation is 0.79%.

For the compound `COc1ccccc1NC(=O)C(C)OC(=O)c1ccc(-n2cnnn2)cc1` (configuration not stated), the activation was -3.02%.

With `COc1cc(NC(=O)C2CCCN(S(=O)(=O)c3ccc(C(C)(C)C)cc3)C2)cc(OC)c1` (configuration not stated), the activation was 4.12%.

`Cc1ccc(NC(=O)CNCc2ccccn2)cc1S(=O)(=O)N(C)C`: the activation is 3.01%.

Consider `NS(=O)(=O)c1cc(C(=O)NCCOc2ccccc2)c(Cl)cc1Cl`, for which the activation was -5.7%.

In the case of `COc1cccc(CC(=O)N2CCN(C(=O)C(=O)c3cccc(C(F)(F)F)c3)CC2)c1`, the activation is -0.52%.

On to `CC(=O)Nc1ccc(N2C(=O)C3C4CC(=O)C(c5ccccc54)C3C2=O)cc1` (configuration not stated), for which the activation was -0.45%.

As to `O=C(CSc1nc2ccccc2s1)N=Nc1c(O)[nH]c2ccccc12`, the activation is -2.84%.

Consider `Cc1cc(Br)cn2c(Cc3ccccc3C(F)(F)F)c(-c3ccc(C#N)cc3)nc12`, for which the activation is -0.23%.

Take `CC(=O)Nc1cccc(C(=O)OCC(=O)c2ccc3c(c2)OCO3)c1`: the activation was 17.4% (active).

As for `O=C(c1cnn(-c2ccc(Cl)cc2)c1)c1ccccc1O`, the activation is 18.6% (active).

Take `CC(C)Cc1cc(C(=O)Nc2cc(Br)ccc2O)no1`: the activation was 6.04%.

On to `O=C(Cn1c(-c2cncs2)nc2ccccc21)NC1CCCC1`, for which the activation is 0.16%.

As for `Cn1cnc(C(F)(F)F)c1-c1ccc([N+](=O)[O-])cc1`, the activation was 0.97%.

`Cc1ccsc1C(=O)NC1CCCCC1C` (configuration not stated): the activation was -0.72%.

Take `COC(=O)C1=C(C)N(Cc2ccc(C(F)(F)F)cc2)C(=NCc2ccccc2)NC1c1ccccc1C(F)(F)F` (configuration not stated): the activation is 1.9%.

Consider `CC(C)n1c(O)c(N=Nc2ccccn2)c2ccccc21`, for which the activation was 1.77%.

Take `Cc1nc2nc(SCC(=O)Nc3cccc(F)c3)[nH]c2cc1Br`: the activation was 0.38%.

Turning to `O=C(NN=Cc1ccco1)C(=O)Nc1ccc(Cl)c([N+](=O)[O-])c1`, the activation was -2.99%.

For the compound `COC(=O)[C@]12C[C@H](CC(=O)NCc3cccs3)C(=O)N(CCc3ccc(OC)c(OC)c3)C1=C[C@H](C(C)C)O[C@@H]2C1CC1`, the activation was 1.93%.

Take `Clc1ccc(Nc2ccc3ccccc3n2)cc1`: the activation was 19.3% (active).

For `NC1=NN(c2cccc(C(=O)O)c2)C(=O)C1`, the activation is 0.87%.

Consider `Cc1ccccc1CS(=O)(=O)Cc1ccc(C(=O)Nc2ccc(Cl)cc2)o1`, for which the activation is -3.81%.

Regarding `O=S(=O)(NCCc1csc(-c2ccccc2)n1)c1cccnc1`, the activation is -0.11%.

Regarding `Cc1ccc(NC(=O)c2oc3ccccc3c2C)c([N+](=O)[O-])c1`, the activation was 0.32%.

`CC(C)C(C)NC(=O)COc1ncnc2ccccc12` (configuration not stated): the activation was 1.57%.

On to `Nc1c(C(=O)Nc2ccc3c(c2)OCCO3)nnn1Cc1ccccc1`, for which the activation was 11.1% (active).

On to `COc1ccc(-c2cn3ccsc3n2)cc1`, for which the activation was 14.1% (active).

Consider `CN(CCO)c1ccc(/C=N/Nc2nncc3ccccc23)cc1`, for which the activation is 10.7% (active).

For `C[C@H](O)[C@@H]1CN2CCc3ccc(-c4ccc5c(c4)OCO5)cc3[C@@H]2C[C@@H]1N(C)C(=O)C1CCCCC1`, the activation is 5.63%.

As for `CCCNC(=O)Nc1ccc2c(c1)C(=O)N(C)[C@H]1CC[C@H](CC(=O)NCC3CCCCC3)O[C@@H]1CO2`, the activation is 2.46%.

In the case of `O=C(NCc1ccco1)C1CCCN(S(=O)(=O)c2ccc(Cl)s2)C1` (configuration not stated), the activation was 2.01%.

Turning to `COC(=O)CCC(=O)N1CCCC(CO)(Cc2ccccc2)C1` (configuration not stated), the activation is 11.1% (active).

Turning to `CCn1c2ccccc2c2cc(NC(=O)CSc3nnc(-c4ccccc4)n3-c3ccc(C)cc3)ccc21`, the activation is 1.54%.

On to `CC(C)(C)n1nc2c(c1NC(=O)c1ccc(S(=O)(=O)N3CCCC3)cc1)CS(=O)C2` (configuration not stated), for which the activation is -0.9%.

For `Cc1ccc(C)c(C(C)NC(=O)C2CCCO2)c1` (configuration not stated), the activation is -0.46%.

For `CCCNC(=O)C1CC(=O)N(c2ccc(OCc3ccccc3)cc2)C1` (configuration not stated), the activation was 11% (active).

For the compound `COc1ccc(C(=O)CSc2nnnn2C)c(OC)c1`, the activation was 1.57%.

On to `FC(F)(F)c1cccc(NC(=S)OC2CCC23CCC(c2ccccc2)CC3)c1` (configuration not stated), for which the activation is 2.72%.

As to `CC1C/C(=N/NC(=O)c2cccs2)CC(C)(C)C1` (configuration not stated), the activation is 14% (active).

`O=C(COc1ccc(S(=O)(=O)N2CCCC2)cc1[N+](=O)[O-])N1CCCCC1`: the activation is -0.16%.

Take `COc1cccc(-c2nc(CS(=O)(=O)CC(=O)NCCc3ccc(OC)c(OC)c3)c(C)o2)c1`: the activation was 0.2%.

On to `O=C(NCCc1ccccc1)c1ccc(NC2=NC3CS(=O)(=O)CC3S2)cc1` (configuration not stated), for which the activation was -1.54%.

Take `CC1CCCN(c2cccc3c2S(=O)(=O)N(Cc2ccc(F)cc2)[C@@H](C)[C@H](c2ccccc2)O3)C1` (some centres not stated): the activation is 2.2%.

Regarding `CC(=O)C1=C(C)N(Cc2ccc(Cl)cc2)C(=S)NC1c1ccc(F)cc1` (configuration not stated), the activation is 3.22%.
